We go through 7 compounds from ChEMBL document CHEMBL1961873, “Compounds: GSK PKIS; Assays: Nanosyn kinase panel” (2012).

Where “and” joins values, the source holds several entries; their conditions need not be identical. Equal entries are not always repeated.

Experiment [1] relates to Proto-oncogene tyrosine-protein kinase receptor Ret (Homo sapiens), P07949 [Y791F]. The note with it: at 1 µM.
Experiment [2] addresses Macrophage-stimulating protein receptor (Homo sapiens) (UniProt Q04912). The note with it: at 0.1 µM.
For experiment [3] the target is unchanged. Particulars: at 1 µM.
In experiment [4] the target is Proto-oncogene tyrosine-protein kinase ROS (Homo sapiens) (UniProt P08922). The note with it: at 0.1 µM.
For experiment [5] the target is unchanged. Particulars: at 1 µM.
In experiment [6] the target is Proto-oncogene tyrosine-protein kinase Src (Homo sapiens) (UniProt P12931). The note with it: at 0.1 µM.
Chain of Proto-oncogene tyrosine-protein kinase Src (Homo sapiens) (P12931 2-536 limits assumed): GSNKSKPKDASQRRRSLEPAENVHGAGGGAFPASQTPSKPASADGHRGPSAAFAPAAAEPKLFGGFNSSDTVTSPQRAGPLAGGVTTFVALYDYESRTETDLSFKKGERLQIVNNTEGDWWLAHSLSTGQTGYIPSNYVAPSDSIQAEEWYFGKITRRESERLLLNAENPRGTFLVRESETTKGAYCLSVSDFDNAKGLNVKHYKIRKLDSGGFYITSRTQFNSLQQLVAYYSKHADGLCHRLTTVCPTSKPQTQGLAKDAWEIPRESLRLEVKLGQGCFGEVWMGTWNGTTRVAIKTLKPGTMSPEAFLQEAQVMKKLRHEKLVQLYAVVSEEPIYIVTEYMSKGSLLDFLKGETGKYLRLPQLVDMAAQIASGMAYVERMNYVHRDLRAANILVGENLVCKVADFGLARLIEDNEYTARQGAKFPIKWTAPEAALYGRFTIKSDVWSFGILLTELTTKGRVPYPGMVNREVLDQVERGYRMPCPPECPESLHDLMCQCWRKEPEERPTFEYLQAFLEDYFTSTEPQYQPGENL
For experiment [7] the target is unchanged. Particulars: at 1 µM.
The target in experiment [8] is Tyrosine-protein kinase Srms (Homo sapiens) (UniProt Q9H3Y6). The note with it: at 0.1 µM.
Chain of Tyrosine-protein kinase Srms (Homo sapiens) (Q9H3Y6 whole entry): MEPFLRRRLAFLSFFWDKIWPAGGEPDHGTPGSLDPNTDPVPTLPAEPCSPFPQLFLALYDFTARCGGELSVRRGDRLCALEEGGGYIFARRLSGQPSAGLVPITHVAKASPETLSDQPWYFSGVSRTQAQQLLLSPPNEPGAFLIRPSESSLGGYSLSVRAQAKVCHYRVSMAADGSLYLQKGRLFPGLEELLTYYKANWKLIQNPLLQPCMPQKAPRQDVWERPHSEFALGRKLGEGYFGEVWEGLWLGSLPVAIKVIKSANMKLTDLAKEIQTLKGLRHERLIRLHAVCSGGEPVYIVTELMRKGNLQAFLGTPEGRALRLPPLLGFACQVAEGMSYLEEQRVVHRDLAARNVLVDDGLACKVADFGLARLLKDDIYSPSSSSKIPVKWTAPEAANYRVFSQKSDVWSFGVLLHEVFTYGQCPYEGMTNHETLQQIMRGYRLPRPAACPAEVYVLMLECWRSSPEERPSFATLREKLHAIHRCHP
Experiment [9] shares this target. The note with it: at 1 µM.
Experiment [10] deals with Tyrosine-protein kinase SYK (Homo sapiens) (UniProt P43405). Particulars: at 0.1 µM.
Experiment [11] shares this target. Particulars: at 1 µM.
Experiment [12] addresses T1, Tyrosine-protein kinase Tec (Homo sapiens) (UniProt P42680).
T1 sequence (whole entry): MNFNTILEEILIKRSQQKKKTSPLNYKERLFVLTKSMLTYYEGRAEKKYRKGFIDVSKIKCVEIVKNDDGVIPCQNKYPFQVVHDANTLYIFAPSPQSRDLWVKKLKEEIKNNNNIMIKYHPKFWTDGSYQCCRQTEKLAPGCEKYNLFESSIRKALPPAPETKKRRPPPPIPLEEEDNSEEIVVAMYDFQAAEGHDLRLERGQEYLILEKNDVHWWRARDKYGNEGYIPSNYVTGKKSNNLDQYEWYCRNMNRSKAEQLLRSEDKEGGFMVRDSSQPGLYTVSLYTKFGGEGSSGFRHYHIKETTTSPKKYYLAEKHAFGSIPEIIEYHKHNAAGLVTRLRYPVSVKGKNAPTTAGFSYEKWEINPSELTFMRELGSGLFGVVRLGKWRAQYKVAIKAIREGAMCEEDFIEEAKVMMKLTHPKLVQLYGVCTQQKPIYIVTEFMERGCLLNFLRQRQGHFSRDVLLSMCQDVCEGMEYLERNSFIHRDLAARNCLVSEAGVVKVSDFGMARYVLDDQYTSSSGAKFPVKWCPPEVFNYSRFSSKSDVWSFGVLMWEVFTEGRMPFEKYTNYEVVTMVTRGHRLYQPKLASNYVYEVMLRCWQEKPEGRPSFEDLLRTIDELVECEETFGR
The note with it: at 0.1 µM.

The target in experiment [13] is T1, Tyrosine-protein kinase Tec (Homo sapiens). The note with it: at 1 µM.
Experiment [14] addresses Angiopoietin-1 receptor (Homo sapiens) (UniProt Q02763). The note with it: at 0.1 µM.
For experiment [15] the target is unchanged. The note with it: at 1 µM.
Experiment [16] concerns the target T2, Non-receptor tyrosine-protein kinase TNK1 (Homo sapiens) (UniProt Q13470).
T2 sequence (whole entry): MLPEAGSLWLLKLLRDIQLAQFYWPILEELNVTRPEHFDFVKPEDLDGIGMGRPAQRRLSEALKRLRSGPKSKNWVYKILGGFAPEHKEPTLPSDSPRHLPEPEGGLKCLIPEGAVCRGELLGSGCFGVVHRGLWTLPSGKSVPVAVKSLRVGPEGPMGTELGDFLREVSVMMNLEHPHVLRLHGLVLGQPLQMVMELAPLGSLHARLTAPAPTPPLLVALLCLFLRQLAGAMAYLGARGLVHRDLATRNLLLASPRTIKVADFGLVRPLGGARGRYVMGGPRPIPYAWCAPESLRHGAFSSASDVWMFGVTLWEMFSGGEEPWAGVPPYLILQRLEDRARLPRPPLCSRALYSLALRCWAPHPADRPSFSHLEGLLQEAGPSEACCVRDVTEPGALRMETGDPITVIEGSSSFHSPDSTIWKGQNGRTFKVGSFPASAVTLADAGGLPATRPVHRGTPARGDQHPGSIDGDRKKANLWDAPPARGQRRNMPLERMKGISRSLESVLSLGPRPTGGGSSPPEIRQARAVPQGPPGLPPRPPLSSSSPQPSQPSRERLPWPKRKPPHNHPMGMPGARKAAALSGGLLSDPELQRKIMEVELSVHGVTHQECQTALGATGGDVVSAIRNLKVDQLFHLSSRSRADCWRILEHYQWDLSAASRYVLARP
The note with it: at 0.1 µM.

Experiment [17] concerns the target T2, Non-receptor tyrosine-protein kinase TNK1 (Homo sapiens). Particulars: at 1 µM.
In experiment [18] the target is Activated CDC42 kinase 1 (Homo sapiens) (UniProt Q07912). The note with it: at 0.1 µM.
Chain of Activated CDC42 kinase 1 (Homo sapiens) (Q07912 whole entry, looked up): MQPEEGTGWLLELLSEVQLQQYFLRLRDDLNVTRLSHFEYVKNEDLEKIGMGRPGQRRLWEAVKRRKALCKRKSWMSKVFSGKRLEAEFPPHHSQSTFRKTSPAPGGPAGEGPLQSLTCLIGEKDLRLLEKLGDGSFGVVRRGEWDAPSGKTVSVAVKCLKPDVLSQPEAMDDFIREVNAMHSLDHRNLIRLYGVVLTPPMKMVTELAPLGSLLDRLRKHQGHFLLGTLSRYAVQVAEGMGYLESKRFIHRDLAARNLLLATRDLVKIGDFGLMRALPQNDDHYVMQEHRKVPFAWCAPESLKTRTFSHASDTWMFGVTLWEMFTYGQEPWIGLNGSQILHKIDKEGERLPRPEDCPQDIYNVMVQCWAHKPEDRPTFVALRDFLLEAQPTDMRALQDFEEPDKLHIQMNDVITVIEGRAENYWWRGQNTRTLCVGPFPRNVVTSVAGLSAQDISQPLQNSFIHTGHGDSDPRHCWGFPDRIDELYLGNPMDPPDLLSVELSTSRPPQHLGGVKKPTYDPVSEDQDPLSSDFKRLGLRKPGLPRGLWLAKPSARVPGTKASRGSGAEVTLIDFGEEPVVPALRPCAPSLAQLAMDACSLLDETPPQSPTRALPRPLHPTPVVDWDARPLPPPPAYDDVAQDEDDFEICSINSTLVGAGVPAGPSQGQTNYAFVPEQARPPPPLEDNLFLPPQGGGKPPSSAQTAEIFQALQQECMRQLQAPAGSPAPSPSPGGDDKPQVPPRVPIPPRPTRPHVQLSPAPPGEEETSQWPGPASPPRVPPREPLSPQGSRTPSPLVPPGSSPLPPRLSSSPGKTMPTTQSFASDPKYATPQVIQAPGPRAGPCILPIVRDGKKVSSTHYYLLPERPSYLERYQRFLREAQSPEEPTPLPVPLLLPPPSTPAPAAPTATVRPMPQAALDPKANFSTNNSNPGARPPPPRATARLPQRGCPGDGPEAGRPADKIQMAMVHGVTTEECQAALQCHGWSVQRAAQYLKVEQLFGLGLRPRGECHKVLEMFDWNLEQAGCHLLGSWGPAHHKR
Experiment [19] has the same target. Particulars: at 1 µM.
For experiment [20], the target named is High affinity nerve growth factor receptor (Homo sapiens) (UniProt P04629). Particulars: at 0.1 µM.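 Also: each value is a mean of replicate percent inhibition readings against TRKA kinase.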
Chain of High affinity nerve growth factor receptor (Homo sapiens) (P04629 33-796 limits assumed): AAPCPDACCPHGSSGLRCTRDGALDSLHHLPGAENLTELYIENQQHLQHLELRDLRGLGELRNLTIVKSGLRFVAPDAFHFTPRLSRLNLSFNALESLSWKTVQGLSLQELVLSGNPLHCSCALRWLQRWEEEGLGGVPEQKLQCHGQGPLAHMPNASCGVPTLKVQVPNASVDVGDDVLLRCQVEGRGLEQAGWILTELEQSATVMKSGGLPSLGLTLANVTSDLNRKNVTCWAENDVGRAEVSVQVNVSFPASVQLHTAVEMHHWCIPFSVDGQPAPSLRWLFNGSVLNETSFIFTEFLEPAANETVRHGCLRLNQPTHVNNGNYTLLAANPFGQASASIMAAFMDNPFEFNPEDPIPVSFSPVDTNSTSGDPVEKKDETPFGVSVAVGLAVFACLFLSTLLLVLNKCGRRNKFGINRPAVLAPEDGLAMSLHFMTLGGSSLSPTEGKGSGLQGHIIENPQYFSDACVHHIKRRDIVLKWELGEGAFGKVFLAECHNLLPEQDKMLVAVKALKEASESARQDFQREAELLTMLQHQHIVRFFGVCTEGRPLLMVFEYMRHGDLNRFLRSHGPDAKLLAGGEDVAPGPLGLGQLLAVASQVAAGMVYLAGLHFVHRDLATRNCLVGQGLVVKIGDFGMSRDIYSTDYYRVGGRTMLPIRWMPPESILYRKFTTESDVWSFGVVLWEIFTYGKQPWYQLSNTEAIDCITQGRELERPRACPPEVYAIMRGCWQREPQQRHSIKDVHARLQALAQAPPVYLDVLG

Chain of Angiopoietin-1 receptor (Homo sapiens) (Q02763 whole entry): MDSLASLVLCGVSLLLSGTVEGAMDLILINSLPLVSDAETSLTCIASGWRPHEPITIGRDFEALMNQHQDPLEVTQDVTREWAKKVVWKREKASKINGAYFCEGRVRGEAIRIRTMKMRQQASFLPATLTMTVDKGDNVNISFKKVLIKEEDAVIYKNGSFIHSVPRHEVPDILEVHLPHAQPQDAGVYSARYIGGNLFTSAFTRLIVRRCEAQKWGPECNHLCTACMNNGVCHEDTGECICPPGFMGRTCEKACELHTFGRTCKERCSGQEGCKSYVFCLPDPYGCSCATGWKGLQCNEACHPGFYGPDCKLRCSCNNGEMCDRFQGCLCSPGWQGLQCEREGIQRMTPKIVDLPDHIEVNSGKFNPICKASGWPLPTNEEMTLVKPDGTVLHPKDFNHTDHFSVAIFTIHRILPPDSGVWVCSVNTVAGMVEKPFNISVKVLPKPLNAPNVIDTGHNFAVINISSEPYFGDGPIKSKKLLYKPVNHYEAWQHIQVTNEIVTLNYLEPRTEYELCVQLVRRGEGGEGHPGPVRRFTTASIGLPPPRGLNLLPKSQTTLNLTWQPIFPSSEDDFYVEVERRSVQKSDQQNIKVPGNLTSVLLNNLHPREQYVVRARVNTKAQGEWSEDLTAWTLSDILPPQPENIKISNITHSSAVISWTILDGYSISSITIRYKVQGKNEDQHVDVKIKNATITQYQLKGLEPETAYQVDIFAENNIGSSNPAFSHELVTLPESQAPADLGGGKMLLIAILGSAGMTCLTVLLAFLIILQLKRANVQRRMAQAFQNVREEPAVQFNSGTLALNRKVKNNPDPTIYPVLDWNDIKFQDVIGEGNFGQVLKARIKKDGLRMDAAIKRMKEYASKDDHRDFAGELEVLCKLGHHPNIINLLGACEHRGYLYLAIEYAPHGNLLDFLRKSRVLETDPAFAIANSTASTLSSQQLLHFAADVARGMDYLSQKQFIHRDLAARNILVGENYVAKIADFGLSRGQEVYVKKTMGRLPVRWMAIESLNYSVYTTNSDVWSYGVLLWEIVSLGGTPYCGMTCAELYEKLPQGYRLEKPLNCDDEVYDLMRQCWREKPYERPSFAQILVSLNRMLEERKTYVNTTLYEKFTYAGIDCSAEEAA
Chain of Proto-oncogene tyrosine-protein kinase receptor Ret (Homo sapiens), P07949 [Y791F] (P07949 whole entry Y791F): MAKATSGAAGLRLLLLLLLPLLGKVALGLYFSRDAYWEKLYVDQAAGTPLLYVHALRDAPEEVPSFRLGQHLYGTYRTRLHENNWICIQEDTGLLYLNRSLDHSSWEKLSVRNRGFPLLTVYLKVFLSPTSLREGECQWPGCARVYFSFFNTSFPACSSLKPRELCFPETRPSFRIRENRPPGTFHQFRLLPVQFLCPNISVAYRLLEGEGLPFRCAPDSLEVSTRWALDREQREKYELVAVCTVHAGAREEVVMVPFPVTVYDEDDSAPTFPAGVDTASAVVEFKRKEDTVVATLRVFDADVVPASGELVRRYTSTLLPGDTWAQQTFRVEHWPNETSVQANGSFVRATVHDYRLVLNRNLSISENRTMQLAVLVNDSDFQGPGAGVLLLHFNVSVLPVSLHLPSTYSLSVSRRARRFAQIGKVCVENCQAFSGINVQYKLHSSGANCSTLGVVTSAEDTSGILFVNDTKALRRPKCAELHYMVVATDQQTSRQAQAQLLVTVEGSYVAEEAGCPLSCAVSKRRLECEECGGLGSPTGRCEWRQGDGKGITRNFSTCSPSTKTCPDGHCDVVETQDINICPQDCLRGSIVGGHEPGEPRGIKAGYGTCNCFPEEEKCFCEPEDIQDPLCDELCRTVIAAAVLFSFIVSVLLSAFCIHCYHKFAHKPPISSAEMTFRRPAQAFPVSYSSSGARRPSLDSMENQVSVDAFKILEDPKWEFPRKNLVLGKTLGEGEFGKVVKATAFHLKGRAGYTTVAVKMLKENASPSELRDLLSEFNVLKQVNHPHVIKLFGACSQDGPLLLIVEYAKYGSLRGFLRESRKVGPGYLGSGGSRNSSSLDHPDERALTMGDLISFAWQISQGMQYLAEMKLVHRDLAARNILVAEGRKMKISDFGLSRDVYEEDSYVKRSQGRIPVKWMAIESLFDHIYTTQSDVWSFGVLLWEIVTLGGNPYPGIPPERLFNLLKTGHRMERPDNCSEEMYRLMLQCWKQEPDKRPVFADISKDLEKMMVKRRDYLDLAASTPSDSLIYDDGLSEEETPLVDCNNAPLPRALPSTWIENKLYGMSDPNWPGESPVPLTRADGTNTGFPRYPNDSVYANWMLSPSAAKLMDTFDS

Regarding `CCN1CCC(C(=O)Nc2n[nH]c3nnc(-c4cccc(F)c4F)cc23)CC1`, the inhibition was 3.53% in experiment [1]; 0.53% in experiment [2]; 0.25% in experiment [3]; -1.03% in experiment [4]; 3.74% in experiment [5]; -1.14% in [6]. In addition, the inhibition in experiment [7] is -2.38%; in experiment [8] it was 1.44%; in experiment [9], 2.12%; in experiment [10] it was 0.98%; in [11], 0.2%; in experiment [12], -1.63%. Moreover, the inhibition in [13] was 0.37%; in [14] it was 1.84%; in [15] it was 2.91%; in experiment [16], 1.54%; in experiment [17] it was 0.05%; in experiment [18], -0.13%. Moreover, the inhibition in experiment [19] came out at 0.07%; in experiment [20], 1.95%.
Take `NS(=O)(=O)c1cccc(N/C=C2\C(=O)Nc3ccccc32)c1`: the inhibition in [1] was 34.3%; in experiment [2], -4.07%; in experiment [3], 7.57%; in experiment [4] it was 5.69%; in [5] it was 9.87%; in [6] it was 1.93%. For the same compound, the inhibition in experiment [7] was 12.9%; in [8], -0.1%; in experiment [9], -1.56%; in [10], -6.93%; in experiment [11], -1.66%; in experiment [12], 4.94%. Besides, the inhibition is 7.41% in experiment [13]; 4.12% in experiment [14]; 8.33% in experiment [15]; 3.06% in [16]; 5.85% in experiment [17]; 0.36% in experiment [18]. For the same compound, the results for the inhibition in [19] and in [20] were 1.26% and 4.69%, respectively.
As for `Nc1ncnc2occ(-c3ccc(NC(=O)Nc4cc(C(F)(F)F)ccc4F)cc3)c12`, the inhibition in [1] is 85.5% and 86.1%; in experiment [2], 6.58% and -2.93%; in experiment [3], 12.2% and 2.9%; in experiment [4], 4.91% and 3.1%; in [5], 28.1% and 13.7%; in experiment [6], 10.1% and 1.77%. Besides, the inhibition in experiment [7] was 48.3% and 31.9%; in experiment [8] it was 0.41% and -0.6%; in experiment [9], 0.84% and 0.62%; in experiment [10], -4.8% and -1.07%; in experiment [11], -9.91%; in [12], 3.07% and -2.99%. For the same compound, the inhibition was 5.25% and -1.81% in [13]; 63.7% and 59.4% in [14]; 79% and 80.6% in [15]; 10.7% and 2.54% in experiment [16]; 50% and 25.8% in experiment [17]; 1.25% and -0.32% in [18]. The inhibition in [19] is 2.06% and -0.97%; in [20], 57.1% and 36.6%.
On to `c1cnn2ncc(-c3ccnc(NCCCN4CCOCC4)n3)c2c1`, for which the inhibition in experiment [1] stood at 0.64%; in experiment [2] it was 7.49%; in experiment [3], 0.88%; in [4], 5.24%; in experiment [5], 8.64%; in experiment [6], 2.26%. For the same compound, the inhibition in experiment [7] was 5.93%; in [8], 0.14%; in [9] it was 1.41%; in experiment [10], -6.13%; in [11] it was 0.5%; in experiment [12], 2.64%. The inhibition in [13] was 3.12%; in experiment [14], 2.79%; in experiment [15], 3.09%; in experiment [16], 1.04%; in [17] it was -1.51%; in [18], 0.23%. Also, the results for the inhibition in [19] and in experiment [20] were -0.49% and 2.69%, respectively.
On to `CS(=O)(=O)Nc1ccc(-c2cc(-c3ccccc3)cc(C(N)=O)c2N)cc1`, for which the inhibition in [1] is 3.96%; in experiment [2], -0.02%; in experiment [3], -1.34%; in experiment [4], 4.8%; in [5], 6.51%; in [6], 2.73%. In addition, the inhibition in experiment [7] was 4.51%; in experiment [8] it was -2.19%; in experiment [9], -2.04%; in [10], -0.83%; in experiment [11] it was 0.38%; in experiment [12], 0.8%. The inhibition in experiment [13] was 1.3%; in [14], 0.34%; in experiment [15] it was 0.58%; in experiment [16] it was 1.13%; in experiment [17], 5.5%; in [18] it was -0.09%. Besides, the inhibition was -0.33% in [19] and 3.2% in experiment [20].
For the compound `CN(c1ccc(NC(=O)NCCN2CCOCC2)cc1)c1ccnc(Nc2ccc(CS(C)(=O)=O)cc2)n1`, the inhibition in experiment [1] was 73.6%; in experiment [2] it was 4.51%; in experiment [3], 15.6%; in [4], 9.47%; in experiment [5], 43.5%; in [6], 4.5%. Also, the inhibition was 18.4% in [7]; -1.89% in experiment [8]; 1.22% in experiment [9]; -3.19% in experiment [10]; -6.78% in experiment [11]; 5.49% in experiment [12]. The inhibition amounted to 24.8% in [13]; 3.99% in [14]; 29.3% in experiment [15]; 15.5% in [16]; 63.5% in experiment [17]; 1.35% in experiment [18]. The inhibition in experiment [19] was 8.46%; in experiment [20], 1.46%.
Take `CN1CCN(Cc2ccc(-c3cc4ncnc(Nc5ccc(OCc6cccc(F)c6)c(Cl)c5)c4s3)o2)CC1`: the inhibition was 11.4% and 17.4% in experiment [1]; 3.2% and 3.55% in experiment [2]; 10.2% and 6.54% in [3]; 3.07% and 6.46% in experiment [4]; 6.26% and 12.4% in experiment [5]; 4.74% in experiment [6]. The inhibition in experiment [7] was 13.4% and 18.3%; in experiment [8] it was -1.16% and -1.22%; in experiment [9] it was 0.02% and -0.37%; in experiment [10], 0.19% and -1.76%; in experiment [11], -0.79% and 0.39%; in [12], 0.53% and 4.75%. Further, the inhibition was 4.67% and 6.65% in experiment [13]; 4.14% and 4.04% in [14]; 16.7% and 17.8% in experiment [15]; 2.88% and 6.1% in experiment [16]; 18.5% and 23.1% in experiment [17]; 1.15% and 2.06% in experiment [18]. Also, the inhibition in [19] was 2.33% and 3.5%; in experiment [20], 1.64% and -0.7%.
